± gives the standard deviation of the averaged measurements.
System: Caenorhabditis elegans N2
Assay: egg-laying rate relative to DMSO control (M9 buffer background) (fraction of control); higher = more egg-laying
Conditions: 60 µM, 1 h
Method: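 About 20 young-adult wild-type C. elegans (N2) per well in 96-well plates were exposed to 60 uM compound for 1 h at room temperature, either in M9 buffer (to find stimulators) or in 12.3 mM serotonin + 7.7 mM nicotine (NS, to find inhibitors). Eggs per worm per hour were counted by automated imaging and normalised to the mean of proximal DMSO control wells. Values average the primary screen and two retests of the worm-active (wactive) Egl modulators.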

Row | Compound | egg-laying rate
1 | O=C(Nc1cccc(Cl)c1)N1CCN(c2ccc([N+](=O)[O-])cc2)CC1 [wact-31] | 2.02 ± 0.75
2 | c1ccc(CSc2nnc(-c3ccccc3)o2)cc1 [wact-38] | 8.44 ± 0.94
3 | O=[N+]([O-])c1ccc(CSc2ccc(Cl)cc2)cc1 [wact-3] | 2.13 ± 0.22
4 | c1csc(-c2cnc3ccccc3n2)c1 [wact-21] | 4.69 ± 1.8
5 | CCSc1nnc(-c2ccc(Cl)cc2Cl)o1 [wact-4] | 4.56 ± 1.9
6 | CCCCOC(=O)Nc1ccc([N+](=O)[O-])cc1 [wact-419] | 2.9 ± 0.58
7 | Ic1cccc(-c2nnc(-c3ccccc3)o2)c1 [wact-51] | 2.92 ± 1.6
8 | CCOc1ccc(C(=O)c2cccs2)cc1 [wact-471] | 2.49 ± 2.2
9 | O=[N+]([O-])c1ccc(N2CCc3ccccc3C2)nc1 [wact-421] | 1.83 ± 0.59
10 | Cc1ccn2cc(-c3ccc(F)cc3)nc2c1 [wact-436] | 1.94 ± 0.73
11 | CCC1CCC(N2CCN(c3ccc([N+](=O)[O-])cc3)CC2)CC1 (stereo not given) [wact-6] | 7.85 ± 2.4
12 | Clc1ccc(-c2cn3ccsc3n2)cc1 [wact-1] | 1.94 ± 0.54
13 | O=C(Nc1ccc(I)cc1)c1ccco1 [wact-27] | 3.06 ± 1.5
14 | CCc1ccc(-c2cn3ccsc3n2)cc1 [wact-434] | 1.53 ± 0.93
15 | O=[N+]([O-])c1ccc(N2CCN(CC3CC=CCC3)CC2)cc1 (stereo not given) [wact-47] | 10.6 ± 6.3
16 | Brc1cccc(-c2cn3ccccc3n2)c1 [wact-435] | 0.576 ± 0.34
17 | COc1ccc(C=Cc2ccccn2)cc1 [wact-622] | 1.19 ± 0.28
18 | Cc1ccccc1C(=O)NCCSC1CCCCC1 [wact-494] | 1.03 ± 0.24
19 | O=[N+]([O-])c1ccc(-n2ccc3ccccc32)cc1 [wact-213] | 2.13 ± 1.5
20 | Fc1ccc(-c2cn3ccsc3n2)cc1 [wact-433] | 3.02 ± 1.1
21 | O=[N+]([O-])c1ccc(N2CCN(CC3CC4C=CC3C4)CC2)cc1 (stereo not given) [wact-46] | 11 ± 6.7
22 | Cc1ccc(-c2cnc(-c3ccncc3)o2)cc1 [wact-23] | 3.94 ± 1.5
23 | O=C1CC(N2CCN(c3ccc([N+](=O)[O-])cc3)CC2)C(=O)N1c1ccccc1F (stereo not given) [wact-56] | 2.24 ± 0.45
24 | Cc1ccccc1C(=O)NCCc1ccccc1 [wact-406] | 0.741 ± 0.36
25 | O=[N+]([O-])c1ccc(N2CCN(CC3CCCCC3)CC2)cc1 [wact-45] | 4.22 ± 1.8

From the supplement of paper PMC9402605
